Screens (PubChem)
TSG101-PTAP inh: qHTS Assay for Iinhibitors of HIV-1 Budding by Blocking the Interaction of PTAP/TSG101 | Fluorescence polarization, FITC-PTAP peptide / Tsg101 binding | Potency, µM (titrated, usually from 115 µM), most hits filed as inhibitors | AID 493005, 2010 | Tumor susceptibility gene 101 protein (Homo sapiens), Q99816 | 340,000 tested, under 10 active; active means well fitted inhibition curve with a large enough effect in the main read-out, with a control signal flat, not every such curve was filed as active; inconclusive means small, poorly fitted or top-dose-only effect, or effect the other way, or a change in a side signal; inactive means no such curve, though single readings can be large or run the other way
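Compounds were pin-transferred onto Tsg101 binding domain (10 uM final) in HEPES pH 7.5 buffer, then FITC-PTAP peptide was added at 50 nM final. After 20 min at RT, polarization reported peptide displacement across a qHTS concentration series.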
PLK1 PBD inh: qHTS for Inhibitors of PLK1-PDB (polo-like kinase 1 - polo-box domain): Primary Screen | Serine/threonine-protein kinase PLK1 (Homo sapiens), P53350 | Potency, µM, hits mostly inhibitors | Plk1 PBD binding of FITC phosphopeptide, fluorescence polarization | 360,000 compounds, 2.8% hits; further: series mostly up to about 57 µM; nearly all actives have a fitted effect of over 65% in size
TSHR antagonist: Antagonists of the Thyroid Stimulating Hormone Receptor: HTS campaign; Thyrotropin receptor (Homo sapiens), P16473; TSHR-expressing cells, TSH-stimulated cAMP HTRF, 2 h; active compounds read low; activity change, negative = inhibition, % at 11.5 µM; 330,000 compounds, 0.2% hits; AID 504810, 2011;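 active means activity change below a set negative limit, meaning inhibition stronger than a set level, cut at about -70% in these data; inconclusive means activity change between two set negative limits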
Target sequence (P16473 whole entry, looked up): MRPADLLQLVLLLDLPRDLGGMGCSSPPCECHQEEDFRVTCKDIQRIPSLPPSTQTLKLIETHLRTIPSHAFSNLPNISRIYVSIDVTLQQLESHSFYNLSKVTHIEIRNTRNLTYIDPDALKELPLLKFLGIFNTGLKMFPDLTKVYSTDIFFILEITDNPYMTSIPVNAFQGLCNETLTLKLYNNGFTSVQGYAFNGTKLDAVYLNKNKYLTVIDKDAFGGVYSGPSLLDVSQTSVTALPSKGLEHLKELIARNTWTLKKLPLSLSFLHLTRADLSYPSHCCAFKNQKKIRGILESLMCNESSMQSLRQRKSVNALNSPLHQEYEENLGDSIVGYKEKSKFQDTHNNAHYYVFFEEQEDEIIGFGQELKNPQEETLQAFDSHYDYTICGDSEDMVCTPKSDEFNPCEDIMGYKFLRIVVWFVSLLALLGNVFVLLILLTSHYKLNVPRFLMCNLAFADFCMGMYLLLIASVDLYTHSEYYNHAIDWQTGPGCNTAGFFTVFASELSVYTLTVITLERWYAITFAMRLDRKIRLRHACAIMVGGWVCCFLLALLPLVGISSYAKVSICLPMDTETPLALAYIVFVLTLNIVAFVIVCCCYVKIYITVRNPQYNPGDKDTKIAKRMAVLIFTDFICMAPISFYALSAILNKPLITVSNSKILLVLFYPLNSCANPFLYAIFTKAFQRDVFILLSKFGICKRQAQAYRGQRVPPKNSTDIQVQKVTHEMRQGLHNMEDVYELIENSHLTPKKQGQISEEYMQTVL
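Inhibition of cAMP made by TSHR-expressing cells under TSH stimulation (4nM final, EC80; 2 h, 37 deg C) is quantified with a one-step lysis HTRF kit, anti-cAMP cryptate versus cAMP-d2.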
uPA surface inh: qHTS for Inhibitors of Cell Surface uPA Generation; Potency, µM (series often up to 38.3 µM), most hits filed as inhibitors; AID 540303, 2011; 330,000 compounds, 0.31% hits; cell surface uPA generation assay, qHTS; active means well fitted inhibition curve with a large enough effect; inconclusive means small, poorly fitted or top-dose-only effect; inactive means no such curve, though single readings can be large or run the other way; tested in mouse RAW 264.7 cells; further: nearly all actives have a fitted effect of over 55% in size
VDR inhibitor: Inhibitors of the vitamin D receptor (VDR): qHTS; VDR-SRC2-3 peptide fluorescence polarization, 2 h; Potency, µM, actives largely listed as inhibitors; 400,000 compounds, 0.93% hits; AID 504847, 2011
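Measured by FP: displacement of SRC2-3 coactivator peptide from VDR by library compounds, following a two-hour ambient incubation.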
Hits are given with their value; i = inactive; ? = inconclusive; nt = no result given. Most compounds without a hit are left out; they make up all but 3.1% or so of the library. Unless noted, the call rests on the fitted dose curve; in most records, active means well fitted curve in the direction sought with a large enough effect; inconclusive means small, poorly fitted or top-dose-only effect, or another doubt; inactive means no such curve, though single readings can be large; an effect the other way counts as inactive or inconclusive.

SMILES | TSG101-PTAP inh | PLK1 PBD inh | TSHR antagonist | uPA surface inh | VDR inhibitor
CCc1nn(CC(=O)NCCc2ccc(OC)cc2OC)c(=O)c2cc3sccc3n12 | nt | nt | nt | nt | i
O=C(Nc1cccnc1)c1sc(Nc2ccccc2F)nc1-c1ccccc1 | i | i | i | ? | i
CCOn1c(=O)c(-c2cccs2)[n+]([O-])c2ccccc21 | i | ? | i | i | i
COc1ccc(C(CCN2CCOCC2)c2c(O)cc(OC)cc2OC)cc1 (stereo not drawn) | i | i | i | i | i
COc1ccc(C(=O)/C(=C/c2cccs2)c2nc3ccccc3o2)cc1 | i | 27µM | i | i | 32µM
CC1(C)CC2(CC(c3ccccc3F)c3ccc(O)c(O)c3O2)NC(=S)N1 (stereo not drawn) | i | 19µM | i | i | i
CC1(C)Oc2ccc3ccc(=O)oc3c2CC1=O | nt | nt | nt | nt | i
O=C(Nc1ccccc1)c1ccc(COc2ccccc2)cc1 | i | 30µM | i | i | ?
Cc1cc(C)n(/N=C/c2ccc(O)cc2)c(=O)c1C#N | i | 29.9µM | i | i | i
COc1ccc(-c2cnc3c(NC(C)=O)cc(-c4ccccc4OC)cn23)cc1OC | nt | i | nt | nt | nt
CCOC(=O)c1c(C)oc2nc(C)nc(NCC3CCN(Cc4cc(C)ccc4C)CC3)c12 | nt | nt | nt | nt | i
O=C(O)c1cccc2c1C(=O)c1ccc(-c3ccc(F)cc3OCc3ccccc3)cc1S2(=O)=O | i | 21.2µM | i | i | i
CCOc1ccc(/C=C2\SC(=S)NC2=O)cc1OC | i | i | i | i | i
NC(=O)C1CCN(c2nc(-c3ccc(N4CCCCC4)nc3)cs2)CC1 | nt | nt | i | nt | nt
CCOc1ccc(CSC2=NCCN2)cc1[N+](=O)[O-] | i | i | i | i | i
COc1ccc(C#Cc2ccc3c(=O)c4ccccc4n(C)c3c2)cc1 | i | i | i | i | i
Cc1ccc(S(=O)(=O)Cc2ccc(C(=O)O)o2)cc1 | i | 18.9µM | i | i | i
CCOC(=O)c1cnc2ccc(C)cc2c1Sc1ccccc1C(=O)OC | i | 27µM | i | i | i
Oc1ccc(CN2CCCc3ccccc32)c2cccnc12 | i | ? | i | i | 79µM
Cc1cccc(-c2nc3ccccc3c(=O)n2NC(=S)N(C)C)c1 | i | 2.99µM | i | i | 50.1µM
Cc1ccc(NS(=O)(=O)c2ccc3[nH]c(=O)oc3c2)cc1Cl | i | i | i | i | i
CCOc1ccc(NC(=O)c2sc(-n3nc(C)c(CCC(C)C)c3C)nc2C)cc1 | nt | nt | nt | nt | i
O=S(=O)(c1cccc(-c2n[nH]c(=S)n2-c2ccccc2Cl)c1)N1CCOCC1 | i | i | i | i | ?
COc1ccccc1NC(=O)c1cccc(S(=O)(=O)N2CCCCCC2)c1 | nt | nt | nt | nt | i
O=S(=O)(NCC(c1ccccc1)N1CCC(O)CC1)c1ccc(Cl)cc1 (stereo not drawn) | i | 21µM | i | i | i
SMILES | TSG101-PTAP inh | PLK1 PBD inh | TSHR antagonist | uPA surface inh | VDR inhibitor
CCCCCCCCOc1ccc(C2OC34CCCCC3C(C#N)(C#N)C2(C#N)C(=N)O4)cc1 (stereo not drawn) | ? | 23.8µM | i | i | i
CC1CCCN(CCCNC(=O)c2ccc3c(c2)N(Cc2ccc(Cl)cc2)C(=O)c2ccccc2S3(=O)=O)C1 (stereo not drawn) | nt | nt | nt | nt | i
O=S(=O)(c1ccc2oc(=S)[nH]c2c1)N1CCOCC1 | i | 2.67µM | i | i | ?
O=C(NCc1ccc(Cl)cc1)NCC(F)(F)F | i | 29.9µM | i | i | i
CCC1CCCCN1CCCNC(=O)c1ccc2c(c1)N(Cc1cccc(Cl)c1)C(=O)c1ccccc1S2(=O)=O (stereo not drawn) | nt | nt | nt | nt | i
COC(=O)C1CCN(C(=O)c2cc(-c3ccc(Cl)s3)nc3ccccc23)CC1 | i | i | i | 1.78µM | i
Cn1c(=O)c([N+](=O)[O-])c(-n2ccnc2)c2ccccc21 | i | i | i | nt | 20µM
CC(NC(=O)c1ccc2c(c1)CCN2S(=O)(=O)c1ccc(Cl)cc1)c1ccccc1 (stereo not drawn) | nt | nt | nt | nt | i
COC(=O)c1c(NC(=O)Cn2cnc([N+](=O)[O-])n2)sc2c1CCC(C)C2 (stereo not drawn) | i | 18.9µM | i | i | ?
O=C1/C(=C/c2cccc(Br)c2)SC(=S)N1/N=C/c1cc([N+](=O)[O-])ccc1O | i | 19µM | i | i | ?
